Source: PubChem (The Scripps Research Institute Molecular Screening Center)
SMARCA2 act = increases SMARCA2 function in MMTV reporter cells; 370,000 tested, 1% active; AID 652017; activation, % at 9.1 µM; MG213 cells, MMTV-luciferase reporter, dexamethasone, overnight; in the data active = activation above about 7.8%
DAX1 inh-1 = inhibitors of DAX1 repression of SF-1 activated StAR promoter. HEK293T StAR-luciferase reporter, SF-1/DAX-1 repression relief. inhibition, % at 6.8 µM. 370,000 tested, 1.1% active. AID 652010;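 active = inhibition above the mean over all tested compounds plus 3 SD, cut at about 3.6% in these data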;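 also: higher inhibition means more luminescence from relief of DAX-1 repression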
hcDAF-12 act = activators of H. contortus DAF-12 nuclear receptor; AID 652067; activation, % at 6.8 µM; HEK293 hcDAF-12 lit1-tk-luc reporter, luminescence; 0% DMSO, 100% Δ7-dafachronic acid; 370,000 tested, 1.4% active;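 active = activation above the mean of all tested compounds plus 3 SD, cut at about 5.5% in these data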
ssDAF12 agonist = activators of S. stercoralis DAF-12 nuclear receptor. HEK293 ssDAF-12/GRIP1 lit1-tk-luc reporter, luminescence; % of 3 µM dafachronic acid response. activation, % at 6.8 µM. 370,000 tested, 1% active. AID 652126;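 active = activation above the mean over all tested compounds plus 3 SD, cut at about 0.9% in these data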
hgDAF12 agonist = hgDAF-12 agonism, primary luciferase screen; 370,000 tested, 1.8% active; HEK293 GAL4-hgDAF12 UAS-luciferase reporter, agonist luminescence; normalized to butyrate control; AID 687014; activation, % at 6.8 µM;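 active = activation above a cutoff set at the mean of all screened compounds plus 3 SD, cut at about 10% in these data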
DAX1 inh-2 = inhibitors of human orphan nuclear receptor DAX1 (NR0B1) | inhibition, % at 6.75 µM | HEK293 Gal4-DAX1 luciferase reporter, luminescence | P51843 | 340,000 tested, 0.99% active;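 active = inhibition above the mean over all tested compounds plus 3 SD, cut at about 4.2% in these data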;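 also: inhibition shows as a rise in luminescence from relieved DAX1 repression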
Target sequence (P51843 207-470 limits assumed): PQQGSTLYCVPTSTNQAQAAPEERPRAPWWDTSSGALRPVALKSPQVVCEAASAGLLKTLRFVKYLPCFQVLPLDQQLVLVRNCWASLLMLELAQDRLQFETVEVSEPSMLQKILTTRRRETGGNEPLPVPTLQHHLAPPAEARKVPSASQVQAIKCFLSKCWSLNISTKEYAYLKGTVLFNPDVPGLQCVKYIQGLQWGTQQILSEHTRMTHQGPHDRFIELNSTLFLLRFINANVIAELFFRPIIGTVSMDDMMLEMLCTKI
Numbers stand for hits; – = inactive; · = no result shown. The list is not random: actives were taken first. Their share in the collection is about 4.8%.

SMILES	SMARCA2 act	DAX1 inh-1	hcDAF-12 act	ssDAF12 agonist	hgDAF12 agonist	DAX1 inh-2
Cc1ccc(NC(=O)c2noc3c2CCc2ccccc2-3)cc1	–	–	–	–	–	–
COc1cccc(NC(=O)COC(=O)c2sccc2C)c1	–	3.7	6.4	–	13	6.2
CC(C)C[C@H]1CNC(=O)C(=O)N1CC1CCN(CC2CCC(C(C)(C)C)CC2)CC1 (stereo partly specified)	–	4.1	–	–	–	–
COc1ccc(-c2nc(-c3ccccn3)no2)cc1	–	–	–	–	–	–
COc1ccc(NS(=O)(=O)c2ccc(N3C(=O)CCC3=O)cc2)cc1	–	–	–	–	–	4.7
Nc1c(Cl)cc(N=Nc2ccccc2)cc1Cl	–	–	–	1.0	–	–
C[C@H]1[C@@H](NC(=O)Cc2ccsc2)CC[C@@]23CCCN2C(=O)CCC[C@@H]13	·	·	–	2.6	–	·
Cc1cccc(NC(=O)CSc2nc3ccccc3o2)c1	–	–	–	–	12.7	–
O=C(NC(=S)Nc1ccc(N2CCOCC2)cc1)c1cccs1	–	4.0	–	–	12	–
COc1ccc(-c2cc(=Nc3ccc(C(=O)O)cc3)c3cc(C)ccc3o2)cc1	–	4.1	5.7	–	13	–
COc1ccccc1CNC(=O)NC1CCN(CC(=O)Nc2ccc3c(c2)OCCO3)CC1	–	–	–	–	–	·
Cc1ccc(Cl)cc1NC(=S)NN	–	–	–	0.9	–	·
Cc1cc(C(=O)CSc2nnnn2C)c(C)n1Cc1ccco1	–	–	–	–	11.7	–
Cc1cc(C)cc(N=Cc2ccc([N+](=O)[O-])s2)c1	–	–	–	–	–	–
Cc1ccc(/C=N/Nc2ncnc3nc[nH]c23)cc1	–	–	–	–	–	5.6
C=CCN1[C@H](CC(C)C)COc2cc(N3CCCC3)ccc2S1(=O)=O	–	–	–	–	–	·
Nc1nc(F)nc2c1ncn2[C@@H]1O[C@H](COP(=O)(O)O)[C@@H](O)[C@@H]1O	–	–	–	–	–	·
COc1ccc(C2C=C(C)Nc3ncnn32)cc1 (stereo unspecified)	–	–	–	–	–	4.6
O=c1cc(N2CCN(c3cccc(Cl)c3Cl)CC2)[nH]c(=O)n1C1CCCCC1	·	·	–	–	–	·
COC(=O)Cc1nnn2c1[C@@H](C)[C@@H](c1ccccc1Br)OC[C@H](C)C2	–	–	–	–	–	·
Cc1ccccc1NC(=O)COC(=O)c1ccccc1SCC(=O)N1CCCC1	–	–	–	–	–	4.3
O=C(N/N=C\c1ccc(-c2cccc(Cl)c2)o1)C(=O)NC1CCCC1	–	–	–	–	–	7.0
COc1ccc([C@H]2OC(=O)C[C@H]2C(=O)N2CCCCC2)cc1OC	–	–	–	–	–	·
Cc1ccc2nc(SCC3CCCCO3)[nH]c2c1 (stereo unspecified)	–	–	–	–	12.2	–
O=C(NCc1ccccc1)OC1CC2CC1[C@H]1CCCCN1C2 (stereo partly specified)	–	–	–	–	–	·
SMILES	SMARCA2 act	DAX1 inh-1	hcDAF-12 act	ssDAF12 agonist	hgDAF12 agonist	DAX1 inh-2
Cc1nc(Nc2ccccc2)sc1C(=O)c1ccccc1	–	–	–	–	–	·
CC(=O)Nc1ccc(-c2nc3cc(Cl)ccc3o2)cc1	–	–	–	–	11	5.5
COc1ccc(Cl)cc1/C=C1/C(=O)ON=C1C	–	–	–	–	–	–
O=C(/C=C/c1ccccc1)Nc1cc(NC(=O)/C=C/c2ccccc2)cc(C(=O)O)c1	–	–	–	–	–	–
COc1ccc(-c2csc(N)n2)cc1F	–	–	–	–	–	4.8
Cc1cccc(C(=O)N/N=C/c2coc3ccccc3c2=O)c1	–	–	–	–	–	–
Cc1ccccc1Cn1nc(C)c(NC(=O)c2ccccc2)c1C	–	–	–	–	13	–
Cc1ccc(-n2c(Cc3cccs3)nnc2SCC(=O)Nc2cccc3ccccc23)cc1	–	–	–	–	–	·
COc1ccc(CC(=O)N2CCN(C(=O)c3ccc4nc(C)n(C5CCCC5)c4c3)CC2)cc1	–	–	–	–	–	·
COc1ccc(OCc2cc(C(=O)N3CCN(CC(=O)N(C)C)CC3)no2)c(Cl)c1	–	–	–	–	–	–
Cc1sc2c(c1C)C(=O)NC(c1ccccc1F)N2 (stereo unspecified)	–	–	–	–	–	–
COc1ccccc1CNC(=O)CN1C(=O)c2ccccc2S1(=O)=O	–	–	–	–	–	4.5
Cc1ccc(C)n1-c1ccc(-n2cnnn2)cc1	–	–	–	–	–	–
C/C(=N\N(C)C)C1=C(O)c2ccccc2C1=O	–	–	–	–	–	–
CCOc1ccc(-c2cc(C(=O)O)c3ccccc3n2)cc1	–	–	–	–	11	–
CCOc1cc(/C=N/N=C2/NC(=O)C(CC(=O)O)S2)ccc1OCc1ccc(Cl)cc1Cl (stereo unspecified)	·	·	·	·	·	–
COc1cc(CNCCc2ccccc2)cc(Br)c1OCC(=O)Nc1ccccc1C	–	–	–	–	–	4.3
COC(=O)c1sc(NC(=O)c2ccc([N+](=O)[O-])o2)c(C#N)c1C	–	–	–	–	–	4.7
NC(=O)NN=C(C1CC1)C1CC1	–	–	–	–	–	4.9
COc1ccc(Nc2cc3n(c(=O)n2)CCc2cc(OC)c(OC)cc2-3)cc1	–	–	–	–	–	–
COP(=O)(O)C[C@@H]1CCc2cc(C)cc([C@H](CC(C)C)NC(=O)OCc3ccccc3)c2O1	–	–	–	–	–	·
O=c1nc(Nc2ccccc2)oc2ccccc12	–	–	–	–	–	5.8
COc1ccc2cc(C(=O)NCCCN3CCCC3=O)[nH]c2c1	–	–	6.2	–	–	–
Cc1ccc(NC(=O)c2noc3c2CCCCC3)cc1C	–	4.0	–	–	–	–
C=CCN(CC=C)C(=S)NC(=O)/C=C/c1ccc(OC)cc1	–	–	–	1.4	–	–
SMILES	SMARCA2 act	DAX1 inh-1	hcDAF-12 act	ssDAF12 agonist	hgDAF12 agonist	DAX1 inh-2
COCCNC(=O)/C(C#N)=C/c1ccc(OCc2ccc(F)cc2)cc1	–	–	–	–	13.0	–
COc1ccc(-c2c(Cc3ccccc3)nc(NC(=O)c3ccccc3)n2C)cc1	–	–	–	–	–	·
CC(C)OC(=O)CSc1nc2cc3c(cc2cc1C#N)OCO3	–	–	–	–	–	–
CCOC(=O)CC(=O)CSc1nc2c(C)c(C)ccc2cc1C	–	–	–	–	–	–
CSCCC(c1nc2ccccc2[nH]1)n1c(-c2ccc3ncccc3c2)nc2ccccc21 (stereo unspecified)	–	–	–	–	11	·
CN(CC(=O)Nc1ccccc1C(=O)NC1CC1)Cc1ccc(Cl)cc1	7.9	–	–	–	–	–
